Measured values taken from the supplement of paper PMC7695840.
Counter-ions that a name gives are not always drawn.

Each compound was assayed on Staphylococcus aureus MW2 delta-mecA (mecA-) (assay: normalized GFP fluorescence (growth of mecA- strain) (fraction of control range); higher = more growth of mecA- strain). Conditions: compound concentration: 150 uM; cefoxitin: subinhibitory; fluorescent label: GFP.
In short: (§1)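 A 1:1 mix of pre-induced S. aureus MW2 cells, DsRed-labeled with the gene and GFP-labeled without it, was grown in LB with a daily-set subinhibitory antibiotic dose on 150 μM compound (1.5% DMSO) in 1536-well plates, single replicate. Growth lasted 20 h at 37 °C, 90% humidity, without shaking, and DsRed (540/590) and GFP (485/520) were then read. Channels were scaled per plate to single-strain control medians, and plates with high untreated ratios and rows with DsRed/GFP >10 were removed.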

SMILES	normalized GFP fluorescence
Cc1nc(C)c(Cl)c(O)c1Cl	0.341
CC(C[N+](C)(C)C)OC(N)=O (stereo not given)	0.554
O=C(O)c1cc(-c2ccc(F)cc2F)ccc1O	0.0802
NC(=O)c1ncn([C@@H]2O[C@H](CO)[C@@H](O)[C@H]2O)c1N [Acadesine]	0.499
CC(CN1c2ccccc2Sc2ccccc21)N(C)C (stereo not given)	-0.00976
NC(N)=Nc1nc(CSCC/C(N)=N/S(N)(=O)=O)cs1	0.53
COCCCOc1cc(C[C@@H](C[C@H](N)[C@@H](O)C[C@H](C(=O)NCC(C)(C)C(N)=O)C(C)C)C(C)C)ccc1OC	0.131
c1ccc(CC2=NCCN2)cc1	0.234
CC(=O)c1ccc2c(c1)N(CCCN1CCN(CCO)CC1)c1ccccc1S2	0.252
COc1cc2ncnc(Nc3ccc(F)c(Cl)c3)c2cc1NC(=O)/C=C/CN1CCCCC1	0.102
OC(CCN1CCCCC1)(c1ccccc1)C1CCCCC1 (stereo not given)	0.277
C1CCN2C[C@@H]3C[C@@H](CN4CCCC[C@@H]34)[C@H]2C1	0.334
Cc1ncc([N+](=O)[O-])n1CC(C)O (stereo not given) [Secnidazole (Flagentyl)]	0.266
CN(C)C(=O)COC(=O)Cc1ccc(OC(=O)c2ccc(NC(=N)N)cc2)cc1 [Camostat Mesilate (FOY-305)]	0.0607
Cc1cc2nc3c(=O)[nH]c(=O)nc-3n(CC(O)C(O)C(O)COP(=O)(O)O)c2cc1C (stereo not given)	0.933
NC(=O)[C@@H]1CCCN1C(=O)[C@H](Cc1c[nH]cn1)NC(=O)[C@@H]1CCC(=O)N1	0.621
CN(C)CCOC(C)(c1ccccc1)c1ccccn1 (stereo not given)	0.411
C[C@@H]1O[C@@H](OC[C@H]2O[C@@H](Oc3c(-c4ccc(OCCO)c(OCCO)c4)oc4cc(OCCO)cc(O)c4c3=O)[C@H](O)[C@@H](O)[C@@H]2O)[C@H](O)[C@H](O)[C@H]1O [Troxerutin]	0.934
COc1ccc2[nH]cc(CCNC(C)=O)c2c1 [Melatonin]	0.484
COCCOC(=O)C1=C(C)NC(C)=C(C(=O)OC/C=C/c2ccccc2)C1c1cccc([N+](=O)[O-])c1 (stereo not given) [Cilnidipine]	0.176

SMILES	normalized GFP fluorescence
CN[C@@H]1[C@H](O)[C@H](NC)[C@H]2O[C@@]3(O)C(=O)C[C@@H](C)O[C@H]3O[C@@H]2[C@H]1O	0.198
C[C@@H]1C/C=C/C=C/C=C/C=C/[C@H](O[C@@H]2O[C@H](C)[C@@H](O)[C@H](N)[C@@H]2O)C[C@@H]2O[C@](O)(C[C@@H](O)C[C@H]3O[C@@H]3/C=C/C(=O)O1)C[C@H](O)[C@H]2C(=O)O	0.448
NCCc1c[nH]cn1	0.621
CCCCCC(C)N (stereo not given)	0.403
CC(=O)OCC(=O)NCCCOc1cccc(CN2CCCCC2)c1 [Roxatidine acetate HCl]	0.438
CN(C)CCOC(=O)C(c1ccccc1)C1(O)CCCC1 (stereo not given)	0.34
COC(=O)[C@H]1[C@H]2C[C@@H]3c4[nH]c5cc(OC)ccc5c4CCN3C[C@H]2C[C@@H](OC(=O)c2cc(OC)c(OC)c(OC)c2)[C@@H]1OC	0.0258
NS(=O)(=O)c1cc(Cl)c(Cl)c(S(N)(=O)=O)c1 [Dichlorphenamide (Diclofenamide)]	0.31
CCOC(=O)O[C@]1(C(=O)COC(=O)CC)CC[C@H]2[C@@H]3CCC4=CC(=O)C=C[C@]4(C)[C@H]3[C@@H](O)C[C@@]21C	0.129
CCOc1ccc(NC(C)=O)cc1	0.419
CN1Cc2c(N)cccc2C(c2ccccc2)C1 (stereo not given)	0.359
Nc1cccc2c1CN(C1CCC(=O)NC1=O)C2=O (stereo not given) [Lenalidomide]	0.34
Oc1ccc(OCc2ccccc2)cc1	0.0954
COc1cc2nccc(Oc3ccc(NC(=O)C4(C(=O)Nc5ccc(F)cc5)CC4)cc3)c2cc1OC [Cabozantinib malate]	0.367
CC(C)(C)C(=O)OCOP(=O)(COCCn1cnc2c(N)ncnc21)OCOC(=O)C(C)(C)C [Adefovir Dipivoxil (Preveon, Hepsera)]	0.38
Cc1nnc(C(C)C)n1C1C[C@H]2CC[C@@H](C1)N2CC[C@H](NC(=O)C1CCC(F)(F)CC1)c1ccccc1 (stereo in doubt) [Maraviroc]	0.747
COC(=O)C1=C(C)NC(C)=C(C(=O)OCCN(C)Cc2ccccc2)C1c1cccc([N+](=O)[O-])c1 (stereo not given)	-0.00636
CCOC(=O)c1ncn2c1CN(C)C(=O)c1cc(F)ccc1-2	0.408
CC(C)NCC(O)COc1cccc2[nH]ccc12 (stereo not given)	0.242
Cn1cnc2c1c(=O)[nH]c(=O)n2C	0.351

The compounds below were run on Staphylococcus aureus MW2 (mecA+) (assay: normalized DsRed fluorescence (growth of mecA+ strain) (fraction of control range); higher = more growth of mecA+ strain). Conditions: compound concentration: 150 uM; cefoxitin: subinhibitory; fluorescent label: DsRed.
In short: as §1

SMILES	normalized DsRed fluorescence
Cc1nc(C)c(Cl)c(O)c1Cl	0.741
CC(C[N+](C)(C)C)OC(N)=O (stereo not given)	0.879
O=C(O)c1cc(-c2ccc(F)cc2F)ccc1O	0.298
NC(=O)c1ncn([C@@H]2O[C@H](CO)[C@@H](O)[C@H]2O)c1N [Acadesine]	0.776
CC(CN1c2ccccc2Sc2ccccc21)N(C)C (stereo not given)	0.917
NC(N)=Nc1nc(CSCC/C(N)=N/S(N)(=O)=O)cs1	0.755
COCCCOc1cc(C[C@@H](C[C@H](N)[C@@H](O)C[C@H](C(=O)NCC(C)(C)C(N)=O)C(C)C)C(C)C)ccc1OC	0.717
c1ccc(CC2=NCCN2)cc1	0.835
CC(=O)c1ccc2c(c1)N(CCCN1CCN(CCO)CC1)c1ccccc1S2	1.08
COc1cc2ncnc(Nc3ccc(F)c(Cl)c3)c2cc1NC(=O)/C=C/CN1CCCCC1	0.557
OC(CCN1CCCCC1)(c1ccccc1)C1CCCCC1 (stereo not given)	0.789
C1CCN2C[C@@H]3C[C@@H](CN4CCCC[C@@H]34)[C@H]2C1	0.556
Cc1ncc([N+](=O)[O-])n1CC(C)O (stereo not given) [Secnidazole (Flagentyl)]	0.482
CN(C)C(=O)COC(=O)Cc1ccc(OC(=O)c2ccc(NC(=N)N)cc2)cc1 [Camostat Mesilate (FOY-305)]	0.818
Cc1cc2nc3c(=O)[nH]c(=O)nc-3n(CC(O)C(O)C(O)COP(=O)(O)O)c2cc1C (stereo not given)	0.535
NC(=O)[C@@H]1CCCN1C(=O)[C@H](Cc1c[nH]cn1)NC(=O)[C@@H]1CCC(=O)N1	0.766
CN(C)CCOC(C)(c1ccccc1)c1ccccn1 (stereo not given)	0.892
C[C@@H]1O[C@@H](OC[C@H]2O[C@@H](Oc3c(-c4ccc(OCCO)c(OCCO)c4)oc4cc(OCCO)cc(O)c4c3=O)[C@H](O)[C@@H](O)[C@@H]2O)[C@H](O)[C@H](O)[C@H]1O [Troxerutin]	0.471
COc1ccc2[nH]cc(CCNC(C)=O)c2c1 [Melatonin]	0.734
COCCOC(=O)C1=C(C)NC(C)=C(C(=O)OC/C=C/c2ccccc2)C1c1cccc([N+](=O)[O-])c1 (stereo not given) [Cilnidipine]	0.777

SMILES	normalized DsRed fluorescence
CN[C@@H]1[C@H](O)[C@H](NC)[C@H]2O[C@@]3(O)C(=O)C[C@@H](C)O[C@H]3O[C@@H]2[C@H]1O	0.555
C[C@@H]1C/C=C/C=C/C=C/C=C/[C@H](O[C@@H]2O[C@H](C)[C@@H](O)[C@H](N)[C@@H]2O)C[C@@H]2O[C@](O)(C[C@@H](O)C[C@H]3O[C@@H]3/C=C/C(=O)O1)C[C@H](O)[C@H]2C(=O)O	0.753
NCCc1c[nH]cn1	0.661
CCCCCC(C)N (stereo not given)	0.663
CC(=O)OCC(=O)NCCCOc1cccc(CN2CCCCC2)c1 [Roxatidine acetate HCl]	0.76
CN(C)CCOC(=O)C(c1ccccc1)C1(O)CCCC1 (stereo not given)	0.757
COC(=O)[C@H]1[C@H]2C[C@@H]3c4[nH]c5cc(OC)ccc5c4CCN3C[C@H]2C[C@@H](OC(=O)c2cc(OC)c(OC)c(OC)c2)[C@@H]1OC	1.04
NS(=O)(=O)c1cc(Cl)c(Cl)c(S(N)(=O)=O)c1 [Dichlorphenamide (Diclofenamide)]	0.653
CCOC(=O)O[C@]1(C(=O)COC(=O)CC)CC[C@H]2[C@@H]3CCC4=CC(=O)C=C[C@]4(C)[C@H]3[C@@H](O)C[C@@]21C	1.07
CCOc1ccc(NC(C)=O)cc1	0.668
CN1Cc2c(N)cccc2C(c2ccccc2)C1 (stereo not given)	0.781
Nc1cccc2c1CN(C1CCC(=O)NC1=O)C2=O (stereo not given) [Lenalidomide]	0.974
Oc1ccc(OCc2ccccc2)cc1	0.522
COc1cc2nccc(Oc3ccc(NC(=O)C4(C(=O)Nc5ccc(F)cc5)CC4)cc3)c2cc1OC [Cabozantinib malate]	0.686
CC(C)(C)C(=O)OCOP(=O)(COCCn1cnc2c(N)ncnc21)OCOC(=O)C(C)(C)C [Adefovir Dipivoxil (Preveon, Hepsera)]	0.712
Cc1nnc(C(C)C)n1C1C[C@H]2CC[C@@H](C1)N2CC[C@H](NC(=O)C1CCC(F)(F)CC1)c1ccccc1 (stereo in doubt) [Maraviroc]	0.67
COC(=O)C1=C(C)NC(C)=C(C(=O)OCCN(C)Cc2ccccc2)C1c1cccc([N+](=O)[O-])c1 (stereo not given)	1.02
CCOC(=O)c1ncn2c1CN(C)C(=O)c1cc(F)ccc1-2	0.611
CC(C)NCC(O)COc1cccc2[nH]ccc12 (stereo not given)	1.01
Cn1cnc2c1c(=O)[nH]c(=O)n2C	0.469
